Several values for one entry are separate records, joined by “and”; a condition that tells them apart may be missing. Equal entries are not always repeated. Where a structure was tested more than once in an assay, its records may differ in their call. Activity calls are given as the source filed them. Rule for the calls: active = hit-call score of the fitted dose curve at least 0.9, where 1 is the maximum; inactive = score below 0.9.

Sequence of Paired box protein Pax-6 (Homo sapiens) (P26367 whole entry, looked up): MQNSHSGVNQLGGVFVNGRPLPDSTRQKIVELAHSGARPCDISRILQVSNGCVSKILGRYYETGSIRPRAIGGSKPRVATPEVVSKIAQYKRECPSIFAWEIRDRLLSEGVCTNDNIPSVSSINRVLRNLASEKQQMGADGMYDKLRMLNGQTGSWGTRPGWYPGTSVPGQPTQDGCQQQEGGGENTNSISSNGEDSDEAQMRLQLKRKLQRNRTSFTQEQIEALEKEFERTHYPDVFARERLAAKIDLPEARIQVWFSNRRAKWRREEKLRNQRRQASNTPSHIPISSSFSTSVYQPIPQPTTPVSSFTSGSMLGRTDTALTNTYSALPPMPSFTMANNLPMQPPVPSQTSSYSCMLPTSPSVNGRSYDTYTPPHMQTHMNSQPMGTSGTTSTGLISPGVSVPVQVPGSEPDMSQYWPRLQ

The experiment concerns the target Paired box protein Pax-6 (Homo sapiens) (UniProt P26367). Kind of experiment: ATG_Pax6_CIS: Attagene CIS-FACTORIAL HepG2 Assay for human Paired Box 6 (PAX6) (AID 2282956). Particulars: HepG2 CIS-FACTORIAL PAX6 reporter transcription, RNA readout; actives raise or lower the signal. The method, then: ATG_CIS is a cell-based, multiplexed-readout assay that uses HepG2, a human liver cell line, with measurements taken at 24 hours after chemical dosing in a 24-well plate.ATG_Pax6_CIS is one of 52 assay component(s) measured or calculated from the ATG_CIS assay. It is designed to make measurements of mRNA induction, a form of inducible reporter, as detected with fluorescence intensity signals by Reverse transcription polymerase chain reaction (RT-PCR) and Capillary electrophoresis technology.Data from the assay component ATG_Pax6_CIS was analyzed into 1 assay endpoint. This assay endpoint, ATG_Pax6_CIS, was analyzed with bidirectional fitting relative to DMSO as the negative control and baseline of activity. Using a type of inducible reporter, measures of mRNA for gain or loss-of-signal activity can be used to understand the reporter gene at the transcription factor-level as they relate to the gene PAX6. Furthermore, this assay endpoint can be referred to as a primary readout, because this assay has produced multiple assay endpoints where this one serves a reporter gene function. To generalize the intended target to other relatable targets, this assay endpoint is annotated to the dna binding intended target family, where the subfamily is paired box protein.
Human liver HepG2 cells are transiently transfected with multiple reporter transcription units (MRTUs) in 6-well plates using FuGene 6 reagent (Roche; 3 ml FuGene/1 mg DNA). The MRTU constructs are regulated by a cis-regulating element (promoter). […] A major difference between the CIS and TRANS system is that in CIS activities of endogenous TFs are measured, whereas the TRANS assay evaluates changes in activities of exogenous, chimeric NR-Gal4 proteins. […] At the end of 24 hour incubation, total RNA was isolated using TriZol reagent (Invitrogen). The isolated RNA is then reverse-transcribed using oligo(dT) primer and Mo-MLV reverse transcriptase (Invitrogen) with DNAse I (Ambion) treatment for 30 min. The one-tenth of the produced cDNA was amplified by PCR using Taq DNA polymerase (Invitrogen) and two reporter sequence-specific primers. The PCR products were fluorescently labeled by primer extension with 6-arboxyfluorescein (6-FAM) 5'-labeled reporter sequence-specific primer (2 min at 95 C, 20 s at 68 C and 10 min at 72 C) and these products were digested with 5U of HpaI (New England Biolabs) for 2h at 37 C. The fragments were purified using Qiaquick PCR columns (Qiagen), analyzed on an ABI 3130xL genetic analyzer (Applied Biosystems) with peak positions identified by using a set of X-rhodamine (ROX)-labeled MapMarker1000 molecular weight standards (BioVentures). The raw capillary electrophoresis data was processed using Attagraph software (Attagene).
As to `O=C(O)CO`, the outcome was inactive. Turning to `CCCCCCCCCCCCCCCCOS(=O)(=O)O`, the call was inactive. Take `O=C(N[C@H](CO)[C@H](O)c1ccc([N+](=O)[O-])cc1)C(Cl)Cl`: the result was inactive. For `OCC(CO)(CO)CO`, the call was inactive. In the case of `CC(C)C(=O)Nc1ccc([N+](=O)[O-])c(C(F)(F)F)c1`, the result was inactive.

Turning to `CCCCCOC(C)=O`, the result was inactive. Consider `OC(O)(C(F)C(O)(O)C(F)(F)F)C(F)(F)F`, for which the call was inactive. As for `COc1cc2c(c(OC)c1OC)-c1ccc(OC)c(=O)cc1[C@@H](NC(C)=O)CC2`, the result was inactive.

Turning to `CCn1nc(C)c2c1C(=O)NCC(c1ccc(O)cc1)=N2`, the call was inactive. `FC(F)(F)COC(OCC(F)(F)F)OCC(F)(F)F`: the result was inactive. For the compound `CCOC(N)=O`, the compound was called inactive. `Cn1cc[nH]c1=S`: the compound was called inactive. Regarding `NC(=O)N1c2ccccc2C=Cc2ccccc21`, the call was inactive. Turning to `CCCOc1ccc(S(=O)(=O)N2CCN(CC)CC2)cc1-c1nc2c(CC)n(Cc3ccccn3)nc2c(=O)[nH]1`, the AC50 (as a rule, the midpoint of the concentration-response curve, whichever way the signal moves) was 40.2 µM (active).

In the case of `Cc1nc(-c2ccccn2)ncc1C(=O)Nn1cc(C)c2cc(F)ccc21`, the compound was classed as inactive.

Take `O=c1[nH]cnc2c1ncn2[C@H]1CC[C@@H](CO)O1`: the compound was classed as inactive. Consider `O=C(NO)C1(NS(=O)(=O)c2ccc(Oc3ccc(F)cc3)cc2)CCOCC1`, for which the outcome was inactive. Take `CCCC(CCC)C(=O)O`: the outcome was inactive.

On to `O=S1(=O)CCCO1`, for which the outcome was inactive. For the compound `O=C(Cl)C(F)(F)C(F)(F)C(F)(F)C(=O)Cl`, the outcome was inactive. Still for that read-out and setting: under `OCCNCCO` stands “inactive”; under `FC(F)C(F)(F)COCC1CO1` (stereo not given), “inactive”; under `OC(Cn1cncn1)(Cn1cncn1)c1ccc(F)cc1F`, “inactive”. For the compound `OCc1c[nH]c2ccccc12`, the AC50 was 6.46 µM (active) and 23.1 µM (active) and 38.2 µM (active); the call was inactive. In the case of `NC(N)=O`, the call was inactive. Consider `CCOc1ccc2[nH]cc(C(=O)NCc3ccccc3)c(=O)c2n1`, for which the call was inactive. `CCCCCCCCCCCCCCO`: the compound was called inactive. On to `c1ccc2cc3ccccc3cc2c1`, for which the compound was called inactive. With `CC[C@H](C)C(=O)O[C@H]1C[C@H](O)C=C2C=C[C@H](C)[C@H](CC[C@@H](O)C[C@@H](O)CC(=O)O)[C@H]21`, the call was inactive. Take `Cc1nccn1-c1ccc(Sc2cccc(C3(C(N)=O)CCOCC3)c2)cc1`: the compound was classed as inactive.

For the compound `CCCCN1C(=O)[C@@H]([C@H](O)C2CCCCC2)NC(=O)C12CCN(Cc1ccc(Oc3ccc(C(=O)O)cc3)cc1)CC2`, the compound was classed as inactive.

For the compound `C[Si](C)(C)C(F)(F)C(F)(F)C(F)(F)F`, the outcome was inactive.

Consider `CCc1cccc(CC)c1N`, for which the compound was called inactive. Turning to `CCCCCCCCN(C)C`, the result was inactive.

As for `c1ccc(C(O[C@@H]2CCCN(CCc3ccc4c(c3)OCO4)C2)c2ccccc2)cc1`, the concentration at half-maximal activity (AC50) was 44.3 µM (active).

Regarding `c1ccc2ncccc2c1`, the outcome was inactive. On to `O=C(O)c1ccc2c(c1)nc(C(=O)NC1CCN(C3CC3)CC1)n2Cc1cc(-c2ccc(Cl)s2)on1`, for which the compound was classed as inactive. `CCc1ccc(O)c(C(C)(C)C)c1`: the result was inactive. `O=C(O)c1cccc(C[C@@H]2COc3ccc(OCc4nc5cc(F)ccc5s4)cc3[C@@H]2O)c1`: the AC50 is 135 µM (active).

(Values after PubChem BioAssay (EPA / NIEHS).)
